The text below walks through data of the supplement of paper PMC10849652.

Common to all, as to test: log2 fold change, soluble protein after heating vs DMSO (PISA); higher = thermal stabilisation; K562 cells, 10 uM, 30 min; active = over 0.2 and 3.5 SD of the protein, either way, in both replicates (recomputed)
The target of one assay is AAGAB (UniProt Q6PD74). Put shortly:
(§1)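 Soluble protein was quantified by TMTpro 16plex LC-MS/MS after channel sums were equalised. It was obtained as the supernatant after 21,000xg for 90 min from pooled aliquots of K562 cells (2×10^6 cells/mL, 10 μM compound, 30 min) heated for 3 min across 48°C-58°C and extracted in PBS with 0.5% NP-40 at 4°C. Thermal stability values are relative to control samples and come from duplicates. They are given as log2 fold changes.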

Assay [1] addresses AAK1 (UniProt A0A096LP25). Put shortly:
as §1

Assay [2] deals with AAK1 (UniProt Q2M2I8). Put shortly:
as §1

Structures are written as SMILES. About 7,900 targets were measured; listed, in parts, are those with a hit and a random draw of the rest. About 0.6% of all pairs of compound and target were hits.

Sequence of AAK1 (UniProt Q2M2I8) (Q2M2I8 whole entry, looked up): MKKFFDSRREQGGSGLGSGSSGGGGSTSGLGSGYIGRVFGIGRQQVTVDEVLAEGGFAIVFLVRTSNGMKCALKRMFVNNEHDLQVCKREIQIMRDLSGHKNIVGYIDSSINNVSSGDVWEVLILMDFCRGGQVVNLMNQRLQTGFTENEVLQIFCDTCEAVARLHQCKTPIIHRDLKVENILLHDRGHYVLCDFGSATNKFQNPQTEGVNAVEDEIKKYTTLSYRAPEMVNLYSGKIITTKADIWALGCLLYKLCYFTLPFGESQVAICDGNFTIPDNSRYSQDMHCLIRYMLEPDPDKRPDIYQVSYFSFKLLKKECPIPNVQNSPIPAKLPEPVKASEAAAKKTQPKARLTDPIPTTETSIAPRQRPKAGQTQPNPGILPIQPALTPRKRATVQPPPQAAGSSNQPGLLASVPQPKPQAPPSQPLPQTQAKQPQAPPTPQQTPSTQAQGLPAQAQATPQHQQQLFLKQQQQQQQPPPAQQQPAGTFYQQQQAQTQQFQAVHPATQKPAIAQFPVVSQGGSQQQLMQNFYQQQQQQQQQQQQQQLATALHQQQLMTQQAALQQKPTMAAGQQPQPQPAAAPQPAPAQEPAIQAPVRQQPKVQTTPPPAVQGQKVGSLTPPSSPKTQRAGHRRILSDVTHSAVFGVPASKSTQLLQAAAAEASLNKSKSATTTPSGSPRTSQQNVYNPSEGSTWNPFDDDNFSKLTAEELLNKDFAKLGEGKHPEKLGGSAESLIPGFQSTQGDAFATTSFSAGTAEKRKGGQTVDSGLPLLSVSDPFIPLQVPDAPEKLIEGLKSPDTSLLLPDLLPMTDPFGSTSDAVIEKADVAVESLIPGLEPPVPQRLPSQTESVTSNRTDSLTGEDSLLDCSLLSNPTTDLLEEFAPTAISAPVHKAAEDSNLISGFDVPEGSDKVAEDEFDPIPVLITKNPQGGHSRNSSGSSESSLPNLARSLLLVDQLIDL
Sequence of AAGAB (Q6PD74 whole entry, looked up): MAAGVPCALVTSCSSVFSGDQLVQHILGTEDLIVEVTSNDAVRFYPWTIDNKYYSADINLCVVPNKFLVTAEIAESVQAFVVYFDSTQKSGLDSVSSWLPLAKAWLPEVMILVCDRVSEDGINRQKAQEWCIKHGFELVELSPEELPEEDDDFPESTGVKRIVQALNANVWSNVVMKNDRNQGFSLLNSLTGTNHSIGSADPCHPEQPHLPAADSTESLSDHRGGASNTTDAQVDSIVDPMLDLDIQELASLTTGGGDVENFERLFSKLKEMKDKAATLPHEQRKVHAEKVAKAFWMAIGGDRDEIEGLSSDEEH

As to `CNCc1ccc(-c2[nH]c3cc(F)cc4c3c2CCNC4=O)cc1` [rucaparib], the log2 fold change was 0.055 (inactive) in the assay with AAGAB, 0.007 (inactive) in the assay with AAK1 [1] and -0.013 (inactive) with AAK1 [2].
With `CN1CCc2c(c3ccccc3n2Cc2ccc(C(=O)NO)cc2)C1` [Tubastatin A], the log2 fold change in the assay with AAGAB is 0.016 (inactive); in the assay with AAK1 [1], -0.05 (inactive); in the assay with AAK1 [2], 0.003 (inactive).
As for `C[C@@H](N)c1ccc(C(=O)Nc2ccnc3[nH]ccc23)cc1`, the log2 fold change was 0.084 (inactive) with AAGAB, 0.365 (inactive) with AAK1 [1] and 0.412 (active) in the assay with AAK1 [2].
As to `Cc1cc(Nc2cc(N3CCN(C)CC3)nc(Sc3ccc(NC(=O)C4CC4)cc3)n2)n[nH]1` [tozasertib], the log2 fold change with AAGAB was 0.029 (inactive); with AAK1 [1], 0.152 (inactive); in the assay with AAK1 [2], 0.211 (inactive).
As for `c1cn2cc(-c3ccc4cn[nH]c4c3)nc(Nc3ccc(N4CCOCC4)cc3)c2n1` [entospletinib], the values for the log2 fold change with AAGAB, in the assay with AAK1 [1] and in the assay with AAK1 [2] were 0.116 (inactive), 0.224 (inactive) and 0.132 (inactive), respectively.
Regarding `CCn1c(C(=O)N(C2CC2)C2CC2)cc2c3c(ncn3C)c(Nc3cc(C)n(C)n3)nc21`, the log2 fold change in the assay with AAGAB is 0.073 (inactive); in the assay with AAK1 [1], -0.041 (inactive); with AAK1 [2] it was 0.019 (inactive).
Turning to `NC1(Cc2ccc(Cl)cc2)CCN(c2ncnc3[nH]ccc23)CC1`, the figures for the log2 fold change with AAGAB, in the assay with AAK1 [1] and in the assay with AAK1 [2] were 0.054 (inactive), 0 (inactive) and -0.085 (inactive), respectively.
As to `CC[C@@H]1C(=O)N(C)c2cnc(Nc3ccc(C(=O)NC4CCN(C)CC4)cc3OC)nc2N1C1CCCC1`, the log2 fold change is -0.106 (inactive) with AAGAB, -0.086 (inactive) with AAK1 [1] and 0.078 (inactive) with AAK1 [2].
`COc1cc(Nc2ncc3c(n2)-c2ccc(Cl)cc2C(c2c(F)cccc2OC)=NC3)ccc1C(=O)O` [alisertib]: the log2 fold change is 0.062 (inactive) in the assay with AAGAB, 0.002 (inactive) in the assay with AAK1 [1] and 0.576 (inactive) with AAK1 [2].
As for `c1cc(OCCN2CCCCC2)cc(-c2n[nH]c3ccc(-c4nnc[nH]4)cc23)c1`, the log2 fold change is -0.158 (inactive) with AAGAB, 0.142 (inactive) in the assay with AAK1 [1] and 0.052 (inactive) with AAK1 [2].
On to `CCCS(=O)(=O)Nc1ccc(F)c(C(=O)c2c[nH]c3ncc(-c4ccc(Cl)cc4)cc23)c1F` [vemurafenib], for which the values for the log2 fold change with AAGAB, with AAK1 [1] and with AAK1 [2] were -0.012 (inactive), -0.016 (inactive) and 0.147 (inactive), respectively.
In the case of `COC(=O)[C@H](CCSC)NC(=O)c1ccc(NC[C@@H](N)CS)cc1-c1ccccc1`, the log2 fold change was -0.029 (inactive) with AAGAB, 0.023 (inactive) in the assay with AAK1 [1] and -0.044 (inactive) with AAK1 [2].
Regarding `O=C1NC(=NCc2cccs2)S/C1=C\c1ccc2ncccc2c1`, the log2 fold change with AAGAB was -0.059 (inactive); with AAK1 [1], 0.234 (inactive); with AAK1 [2], 0.339 (inactive).
Regarding `CNC(=O)c1ccccc1Nc1nc(Nc2ccc(N3CCOCC3)cc2OC)ncc1Cl`, the log2 fold change is 0.112 (inactive) with AAGAB, 0.333 (inactive) in the assay with AAK1 [1] and 0.281 (inactive) with AAK1 [2].
In the same order, the values of `CN(C)CC(=O)Nc1ccc2[nH]c(=O)c3ccccc3c2c1` are 0.021 (inactive), 0.037 (inactive) and 0.087 (inactive).
On the same counts, the results for `NCC(=O)Nc1ccc(-n2nc(C(F)(F)F)cc2-c2ccc3c(ccc4ccccc43)c2)cc1` are -0.011 (inactive), -0.085 (inactive) and 0.045 (inactive).
On the same counts, the results for `O=C1NC(=O)C(c2cnc3ccccn23)=C1c1cn2c3c(cc(F)cc13)CN(C(=O)N1CCCCC1)CC2` are -0.109 (inactive), -0.159 (inactive) and 0.238 (inactive).
In the case of `COc1cccc2cc(-c3nc([C@H]4CC[C@H](C(=O)O)CC4)n4ncnc(N)c34)[nH]c12`, the log2 fold change in the assay with AAGAB was -0.045 (inactive); with AAK1 [1], 0.129 (inactive); with AAK1 [2], 0.022 (inactive).
In the case of `CN1CC[C@H](c2c(O)cc(O)c3c(=O)cc(-c4ccccc4Cl)oc23)[C@H](O)C1` [alvocidib], the log2 fold change was 0.008 (inactive) with AAGAB, -0.009 (inactive) in the assay with AAK1 [1] and 0.025 (inactive) in the assay with AAK1 [2].
For `O=C1c2ccccc2-c2n[nH]c3cccc1c23`, the log2 fold change in the assay with AAGAB was 0.01 (inactive); with AAK1 [1], 0.254 (inactive); in the assay with AAK1 [2], 0.319 (inactive).
For the compound `C/C(=N\NC(=O)c1cccc(S(=O)(=O)N2CCOCC2)c1)c1cc(Cl)ccc1O`, the log2 fold change with AAGAB was 0.088 (inactive); with AAK1 [1] it was -0.092 (inactive); with AAK1 [2], -0.055 (inactive).
`Cn1c2cc(S(C)=O)sc2c2cnn(Cc3cccc(N)c3)c(=O)c21` (centres undefined): the log2 fold change in the assay with AAGAB was 0.125 (inactive); with AAK1 [1], -0.073 (inactive); in the assay with AAK1 [2] it was -0.108 (inactive).
As for `CC[C@H](C)n1cc(C)c2c(C(=O)NCc3c(C)cc(C)[nH]c3=O)cc(-c3ccc(N4CCNCC4)nc3)cc21`, the log2 fold change is 0.058 (inactive) with AAGAB, -0.005 (inactive) with AAK1 [1] and -0.013 (inactive) in the assay with AAK1 [2].
